Source: PubChem BioAssay (several laboratories)
A1 inh – inhibitors of the anti-apoptotic protein A1, read as caspase activation. MEF A1-2A-BIM cells, Caspase-Glo 3/7 luminescence, 3 h; percent of clofoctol response, vehicle zero. caspase activation, % (concentration not given with the values). 330,000 tested, 0.066% active;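 active means over half of replicate activation scores above 10%, or exactly half above 10 with the replicate mean above 10; inconclusive means replicate mean below 10 yet half the replicates above 10; inactive means over half of replicates below 10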
NTR1 ag – agonists of human neurotensin receptor NTR1. NTR1-U2OS beta-arrestin-GFP spot imaging, agonist mode. activation, % at 20 µM. 330,000 tested, 0.17% active;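 active means activation at or above 40% of the spot to cytoplasm intensity ratio, with at least 20 cells analyzed; inconclusive means wells under 20 cells, flagged as cytotoxic or low count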;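 further: 0% = DMSO without peptide and 100% = 100 nM NTR1 peptide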
Mdm2 MdmX PPI – disrupts the human Mdm2-MdmX interaction. SaOS-2 split-luciferase Mdm2/MdmX complementation, luminescence. 330,000 tested, 3% active. inhibition, % at 8 µM. O15151+Q00987;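 active means inhibition of at least 50% at 8 µM in the primary screen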
Target sequence (O15151 whole entry, looked up): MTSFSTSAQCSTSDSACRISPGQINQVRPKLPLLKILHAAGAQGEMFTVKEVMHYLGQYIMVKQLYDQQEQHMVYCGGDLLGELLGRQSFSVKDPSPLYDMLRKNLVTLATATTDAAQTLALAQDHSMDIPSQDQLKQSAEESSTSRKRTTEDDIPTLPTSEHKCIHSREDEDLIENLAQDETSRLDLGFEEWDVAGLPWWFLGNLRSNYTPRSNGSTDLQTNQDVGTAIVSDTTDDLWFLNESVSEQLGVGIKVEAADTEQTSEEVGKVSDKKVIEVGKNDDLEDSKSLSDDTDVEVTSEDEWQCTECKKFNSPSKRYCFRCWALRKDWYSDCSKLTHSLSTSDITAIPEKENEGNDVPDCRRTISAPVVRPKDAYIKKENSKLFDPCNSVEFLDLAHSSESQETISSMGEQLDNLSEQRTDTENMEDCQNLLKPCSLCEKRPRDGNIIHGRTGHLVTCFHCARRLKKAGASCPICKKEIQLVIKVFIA
Target sequence (Q00987 whole entry, looked up): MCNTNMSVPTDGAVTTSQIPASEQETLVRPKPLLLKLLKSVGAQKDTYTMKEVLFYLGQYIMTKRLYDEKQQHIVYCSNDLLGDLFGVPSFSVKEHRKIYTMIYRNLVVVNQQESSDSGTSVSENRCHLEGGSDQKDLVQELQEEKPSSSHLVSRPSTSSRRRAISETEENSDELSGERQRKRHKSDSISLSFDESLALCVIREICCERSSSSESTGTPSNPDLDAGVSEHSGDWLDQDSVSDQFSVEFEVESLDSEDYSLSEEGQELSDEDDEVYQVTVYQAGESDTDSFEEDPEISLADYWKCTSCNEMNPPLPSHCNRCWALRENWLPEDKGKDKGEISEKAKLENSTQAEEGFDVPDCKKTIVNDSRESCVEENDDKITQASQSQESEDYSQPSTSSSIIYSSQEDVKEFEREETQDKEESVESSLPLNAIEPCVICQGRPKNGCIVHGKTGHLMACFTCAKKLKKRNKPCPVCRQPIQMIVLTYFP
Jurkat NFkB inh – inhibitors of the PMA/ionomycin-induced NF-kB reporter in Jurkat cells | PMA/ionomycin-induced NF-kB luciferase reporter, luminescence | inhibition, % at 4 µM | 330,000 tested, 0.53% active | AID 435003; in the data active means inhibition above about 50%
697 NFkB inh – inhibitors of the PMA/ionomycin-induced NF-kB reporter in 697 B cells | inhibition, % at 4 µM | 697 B-cell NF-kB luciferase reporter, 16 h | 330,000 tested, 0.33% active; in the data active means inhibition above about 35%
Beta apoptosis – blocks beta cell apoptosis | INS-1E cytokine-induced death, ATP luminescence, 48 h; percent of positive-control rescue, neutral wells zero | protection from apoptosis, % (test concentration not listed) | 300,000 tested, 0.8% active | AID 435005;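 active means Every replicate reaches about 75%, or at least half do and their mean reaches it too, limit read from the data; inconclusive means At least half of replicates reach the limit but their mean does not; inactive means Under half of replicates reach the limit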;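 further: 0% = cytokine-treated negative control wells and 100% = positive control rescue; higher means more ATP so stronger rescue from cytokine killing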
697 NFkB conf – lowers PMA/ionomycin-induced NF-kB signal in 697 B cells. shares compounds with 697 NFkB inh. 697 B-cell NF-kB luciferase, 16 h. inhibition, % at 4 µM. 2,000 tested, 35% active; in the data active means inhibition mostly above about 28%, no sharp cut-off; inactive means mostly below about 22%
Mdm2-MdmX conf – confirmation of human Mdm2/MdmX interaction inhibitors. shares compounds with Mdm2 MdmX PPI. Mdm2-MdmX binding, luminescent assay. inhibition, % at 8 µM. 10,000 tested, 55% active. AID 489028; in the data active means inhibition above about 40%
Full FLuc ctr – full-length luciferase inhibition in Mdm2/MdmX counter-screen; shares compounds with Mdm2 MdmX PPI; AID 504607; inhibition, % at 8 µM; SaOS-2 full-length luciferase counterscreen, luminescence; 6,200 tested, 77% active;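 active means mean inhibition at 8 µM reaching about 37%, which flags the compound as non-specific, limit read from the data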;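 further: p53-null SaOS-2 cells with luciferase driven by a doxycycline-inducible promoter; compound on cells about two nights before reading with doxycycline added after day one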
Starred values were filed as active, the others as inactive; i = inactive; ? = inconclusive; nt = not tested or not shown. Most compounds without a hit are left out; they make up all but 3.8% or so of the library.

SMILES	A1 inh	NTR1 ag	Mdm2 MdmX PPI	Jurkat NFkB inh	697 NFkB inh	Beta apoptosis	697 NFkB conf	Mdm2-MdmX conf	Full FLuc ctr
COc1ccccc1/C=C1\SC(=S)N(CCC(=O)Nc2cc(C)on2)C1=O	0	4	-9	1	51*	0	38*	nt	nt
COc1ccc(C2=Nn3c(nnc3-c3ccccc3F)SC2)cc1OC1CCCC1	-2	16	100*	22	i	9	i	86*	29
O=C(Oc1cccc(/C=N/Nc2nc(Nc3ccccc3)nc(N3CCOCC3)n2)c1)c1ccco1	4	8	58*	-76	43*	11	49*	49*	118*
COc1ccc(-n2nnnc2S(=O)(=O)CC(=O)N2CCCCC2)cc1	1	27	97*	15	39*	4	60*	96*	14
CCC(=O)Nc1ccc(-c2ccc(NC(=O)CC)c(OC)c2)cc1OC	-1	0	7	-8	10	4	nt	nt	nt
CCCCN(C(=O)c1cc2c(s1)CCC2)c1c(N)n(CCCC)c(=O)[nH]c1=O	1	1	9	3	14	-13	nt	nt	nt
Cc1ccccc1-c1nc2sc3c(c2c(=O)n1N)CCCC3	-2	0	27	-100	-276	nt	-229	nt	nt
Cc1ccc(C(C)C)c(OCc2ccc(C(=O)N/N=C/c3ccc(O)c(O)c3)cc2)c1	0	1	53*	31	-276	-3	-38	31	nt
Cn1nnnc1Sc1ncnc2scc(-c3ccc([N+](=O)[O-])cc3)c12	?	7	99*	44	-399	-7	-197	100*	50*
CCOC(=O)C1CCN(C(=O)c2ccccc2NC(C)=O)CC1	-1	-2	-2	11	39*	-4	8	nt	nt
O=C(Cc1n[nH]c(=O)c2ccccc12)OCc1c(Cl)cccc1Cl	1	2	57*	-31	i	7	i	55*	62*
CCCc1cc(=O)[nH]c(SCC(=O)N(C)C2CCCCC2)n1	-1	0	-20	-15	8	-3	nt	nt	nt
COC(=O)c1sccc1S(=O)(=O)NCc1ccc(S(N)(=O)=O)cc1	0	0	-4	13	-42	-1	nt	nt	nt
CCC(Sc1nc2cc3c(cc2c(=O)n1Cc1ccco1)OCO3)C(=O)Nc1cccc(OC)c1 (centres undefined)	4	5	41	11	13	nt	nt	nt	nt
COc1ccc(-c2noc(N3CCC(C(=O)Nc4ccc(OC)cc4OC)CC3)n2)cc1	0	1	11	5	29	6	nt	nt	nt
Cc1cccc(Cn2nc(C(C)(C)C)cc2C(=O)Nc2ccc(F)cc2)c1	1	3	87*	-45	-299	30	-370	81*	31
O=C(CSc1nc2ccccc2c(=O)n1-c1ccc(OC(F)F)cc1)NC1CC1	0	3	0	-7	-10	1	nt	nt	nt
Cc1cccc2nc(COc3ccc(-c4ccccc4)cc3)cn12	-9	2	63*	-27	i	nt	-450	30	78*
O=C(COC(=O)c1cc(=O)[nH]c2ccccc12)Nc1ccc(F)cc1	0	1	20	2	14	4	nt	nt	nt
CC(=O)/C(C#N)=C1\NC(=O)C(Cc2ccccc2C)S1 (centres undefined)	0	-1	83*	19	i	-3	i	70*	41*
Cc1csc(NC(=O)CCc2c(C)nc3cc(-c4ccc(Cl)cc4)nn3c2C)n1	0	36	14	41	42*	9	42*	nt	nt
COc1ccccc1NS(=O)(=O)c1cc(NC(=O)Nc2cccc(C)c2)ccc1N1CCCCC1	1	1	-10	4	-27	44	nt	nt	nt
CCOC(=O)N1CCC(NC(=O)c2cc3c(-c4ccc(OC)c(OC)c4)nn(C)c3s2)CC1	0	0	29	-6	41*	13	25	nt	nt
C/C(N)=C(/C#N)C(=O)COC(=O)C1CCN(S(=O)(=O)c2cccs2)CC1	0	1	-16	3	10	-6	nt	nt	nt
Cc1cc2nc(-c3ccc(SCC(=O)N4CCc5ccccc54)nc3)[nH]c2cc1C	-2	-1	98*	-126	-313	15	-200	42*	65*
SMILES	A1 inh	NTR1 ag	Mdm2 MdmX PPI	Jurkat NFkB inh	697 NFkB inh	Beta apoptosis	697 NFkB conf	Mdm2-MdmX conf	Full FLuc ctr
CC(C)c1ccc(NC(=O)/C(C#N)=C/c2ccncc2)cc1	2	0	13	12	-6	-8	nt	nt	nt
CC(=O)Nc1ccc(Nc2nc(-c3sc(NC(C)=O)nc3C)cs2)cc1	-7	0	58*	22	41*	-12	26*	23	nt
Cc1ccsc1/C=C1\CCc2ccccc2C1=O	-8	0	-126	-141	-342	25	-299	nt	nt
CNC(C)C#Cc1c(-c2cc(OC)c(OC)c(OC)c2)noc1C (centres undefined)	-1	3	28	-3	8	-11	nt	nt	nt
O=C(Nc1cccc(S(=O)(=O)N2CCCCCC2)c1)C1CC(=O)N(c2ccc3c(c2)OCCO3)C1 (centres undefined)	1	1	18	2	0	3	nt	nt	nt
COc1ccc(CCNC(=O)Cn2nc(C)c3c(C)n(-c4ccccc4)nc3c2=O)c(OC)c1	1	0	0	4	5	-4	nt	nt	nt
O=C(Nc1nccs1)c1cc2c(s1)CCCCC2	0	5	33	-39	-307	-1	-356	nt	nt
COC(=O)CS(=O)(=O)c1nnc([C@H](Cc2ccccc2)NC(=O)OC(C)(C)C)o1	0	6	84*	30	-11	35	nt	56*	15
O=C(NCC(=O)N1CCN(c2ccccc2F)CC1)c1ccc(Br)o1	1	-1	-8	-2	-14	2	nt	nt	nt
Cc1ccc(C(=O)N2CCN(c3ncnc4c(-c5ccccc5)nsc34)CC2)cc1	-1	1	-3	6	5	-4	nt	nt	nt
CCOc1ccc(/C=C2/SC(=S)N(CCC(=O)Nc3ccc(C(=O)O)cc3)C2=O)cc1	0	2	2	4	77*	-14	77*	nt	nt
O=C(c1cccs1)N1CCc2c([nH]c3ccccc23)C1c1ccc(Cl)cc1 (centres undefined)	0	2	73*	10	-127	15	nt	58*	97*
Cc1csc(=O)n1CC(=O)OC(C)C(=O)Nc1cccc(Cl)c1 (centres undefined)	0	0	23	9	18	-5	nt	nt	nt
Cc1ccc(NC(=O)Nc2nnc(Cc3ccc(F)cc3)s2)cc1	0	0	55*	-27	-6	-7	nt	32	nt
C[C@@H]1CN([C@@H](C)CO)C(=O)Cc2cc(NS(=O)(=O)c3ccccc3)ccc2O[C@H]1CN(C)Cc1ccncc1	1	2	11	-5	16	-2	nt	nt	nt
